In PubChem BioAssay (NCATS) one finds Potency, outcome and activity change, negative = inhibition data, which are given here for 15 compounds.

Assay [1] is described as follows: qHTS to identify inhibitors of the type 1 interferon - major histocompatibility complex class I in skeletal muscle: primary screen against the NCATS Mechanism Interrogation Plate v5.0 (MIPE) Libary (AID 1347411). Note: nearly all actives have a fitted effect of over 65% in size. Note: potency is the fitted concentration of half-maximal effect. Put shortly: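 Seed engineered human myoblasts (HLA-B HiBit) in medium without dexamethasone containing 4 ng/ml IFN-beta; after 1 hr add compound titrations (top 46 uM final). Incubate 24 hrs at 37 C, lyse 10 min with HiBiT reagent, read luminescence.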
Background: In qHTS, concentration-response curves come from the screen itself.

Assay [2] deals with Zika virus NS2B-NS3 protease (unlinked complex). Description: Primary screen GU Rhodamine qHTS for Zika virus inhibitors: Unlinked NS2B-NS3 protease assay (AID 1347159). Note: nearly all actives have a fitted effect of over 60% in size. Note: potency is the fitted concentration of half-maximal effect. Put shortly: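 Unlinked NS2B/NS3, 25 nM; Rhod110 peptide, 1.5 microM; compounds, up to 114 microM. Reaction run 15 min at RT in 10 mM Tris-HCl pH 8.0, 0.01% Tween 20; kinetic fluorescence change fitted with a 4-parameter Hill model.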

In assay [3] the test system is Zika virus NS2B-NS3 protease (linked construct). Description: Primary screen NINDS Rhodamine qHTS for Zika virus inhibitors (AID 1347160). Note: nearly all actives have a fitted effect of over 55% in size. Put shortly:
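Single-chain NS2B-NS3 protease, 25 nM, pH 8.0; compounds preincubated 15 min. Activity: Rhodamine110 release from 1.5 microM substrate over 15 min, room temperature, data fitted to 4-parameter Hill.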

Assay [4] in a line: qHTS to identify inhibitors of the type 1 interferon - major histocompatibility complex class I in skeletal muscle: primary screen against the NCATS Pharmaceutical Collection (AID 1347407).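 Note: luminescence of HiBiT knocked into endogenous HLA-B as interferon-induced MHC class I level.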 Put shortly: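 Cells were seeded with 4 ng/ml IFN-beta, incubated 1 h, then dosed with compounds over eight 1:5 steps up to 46 uM final. After 24 h at 37 C, HiBiT lytic reagent was added and luminescence read after 10 min lysis in the dark.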

For assay [5], the target named is Protein phosphatase 1D (Homo sapiens) (UniProt O15297). Briefly: RapidFire Mass Spectrometry qHTS Assay for Modulators of WT P53-Induced Phosphatase 1 (WIP1) (AID 1347424).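 Note: amount of dephosphorylated VEPPL-S-QETFS peptide product formed by WIP1; series mostly up to about 63 µM.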 Put shortly:
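RapidFire mass spectrometry measured dephosphorylated peptide after 5 min room-temperature reaction of 2 uM VEPPL-pS-QETFS with 10 nM WIP1 (50 mM Tris-HCl pH 7.5, 30 mM MgCl2, 0.1 mM EGTA, BSA), following 1 hr compound preincubation; 1 uM isotope-labelled product standard.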

The target is the same in assay [6]. Briefly: Rhodamine-PBP qHTS Assay for Modulators of WT P53-Induced Phosphatase 1 (WIP1) (AID 1347425). Put shortly:
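Steps: enzyme with Rh-PBP sensor and compounds, room-temperature incubation of 1 hr, baseline read, addition of VEPPL-pS-QETFS (10 uM final), kinetic fluorescence reads at 525/598 nm. Activity equals final minus baseline signal.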

A short description of assay [7]: Confirmatory screen NINDS Rhodamine qHTS for Zika virus inhibitors (AID 1347161).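 Note: purified Zika NS2B-NS3 protease with linked NS2B cofactor domain and Rhodamine110 peptide substrate; series mostly up to about 110 µM; nearly all actives have a fitted effect of over 60% in size.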 Put shortly: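 Enzyme (25 nM, linked NS2B-NS3) was preincubated 15 min with compound in 10 mM Tris-HCl pH 8.0, 0.01% Tween 20. Rhodamine110 substrate (1.5 microM) was then added and fluorescence read at start and after 15 min.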
The nature of assay [8]: Tertiary RLuc qRT-PCR qHTS assay for Zika virus inhibitors (AID 1347169). For activity change, negative = inhibition: top concentration of the series differs between compounds. Note: nearly all actives have a fitted effect of over 55% in size. Note: potency is the fitted concentration of half-maximal effect. Put shortly:
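Orthogonal cell-based infection assay using recombinant ZIKV-RLuc (Cambodian) in Vero cells; compound added prior to virus at MOI 1-2. Incubation lasts 48-72 hrs at 37 degrees C before live-cell Renilla substrate is added and luminescence measured.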
For orientation: Quantitative PCR measures a nucleic acid by following its amplification.

Assay [9] in a line: ZIKV-mCherry secondary qHTS for Zika virus inhibitors (AID 1347158). Note: top concentration of the series differs between compounds. Put shortly:
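Compounds were tested in Vero monkey kidney cells infected with recombinant mCherry-expressing Zika virus at MOI 1 for 48-72 h at 37 °C. Fixed cells were nuclear-stained and imaged, and infection rate was taken as the fraction of mCherry-positive cells.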

The test system of assay [10] is Zika virus NS2B-NS3 protease (linked). Description: 384 well plate NINDS AMC confirmatory qHTS for Zika virus inhibitors (AID 1347163). Note: potency is the fitted concentration of half-maximal effect; nearly all actives have a fitted effect of over 50% in size. To be noted: Recombinant NS2B-NS3 protease, Ac-VKTGKR-AMC fluorescence. Put shortly:
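Fluorescence at 355/460 nm was read after 25 minutes of cleavage of 30 microM Ac-VKTGKR-AMC at room temperature, in the dark. Before substrate addition, compounds (up to 1 mM final) sat ~15 minutes with 5, 30 or 60 nM linked protease. Signals were normalized to no-enzyme and no-inhibitor wells.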

Assay [11] relates to Zika virus NS2B-NS3 protease (linked construct). Briefly: 384 well plate NINDS Rhodamine confirmatory qHTS for Zika virus inhibitors (AID 1347164). Note: potency is the fitted concentration of half-maximal effect; nearly all actives have a fitted effect of over 65% in size. To be noted: rhodamine-110 peptide substrate fluorescence. Put shortly:
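Compounds are incubated about 15 minutes with linked protease (5, 30 or 60 nM final). Rhodamine 110-tagged Ac-LKRR substrate (10 microM final) is added and fluorescence measured after 25 minutes.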

Assay [12] is described as follows: Vero cells viability qHTS for Zika virus inhibitors (AID 1347167). Put shortly: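 Luminescent ATP readout (CellTiter Glo) after 30 min at 37 degrees C gives viability; cells in DMEM + 4% FBS were treated 24 to 48 hours with compound, following overnight attachment.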

Results filed as inconclusive are left out. Entries that show only a call come without a potency. Values without a mark were called inactive. Activity calls are given as the source filed them. Calls come from the whole dose curve; as a rule, active = well fitted curve in the direction sought with a large enough effect; inconclusive = small, poorly fitted or top-dose-only effect, or another doubt; inactive = no such curve, though single readings can be large; an effect the other way counts as inactive or inconclusive.

Sequence of Protein phosphatase 1D (Homo sapiens) (O15297 whole entry, looked up): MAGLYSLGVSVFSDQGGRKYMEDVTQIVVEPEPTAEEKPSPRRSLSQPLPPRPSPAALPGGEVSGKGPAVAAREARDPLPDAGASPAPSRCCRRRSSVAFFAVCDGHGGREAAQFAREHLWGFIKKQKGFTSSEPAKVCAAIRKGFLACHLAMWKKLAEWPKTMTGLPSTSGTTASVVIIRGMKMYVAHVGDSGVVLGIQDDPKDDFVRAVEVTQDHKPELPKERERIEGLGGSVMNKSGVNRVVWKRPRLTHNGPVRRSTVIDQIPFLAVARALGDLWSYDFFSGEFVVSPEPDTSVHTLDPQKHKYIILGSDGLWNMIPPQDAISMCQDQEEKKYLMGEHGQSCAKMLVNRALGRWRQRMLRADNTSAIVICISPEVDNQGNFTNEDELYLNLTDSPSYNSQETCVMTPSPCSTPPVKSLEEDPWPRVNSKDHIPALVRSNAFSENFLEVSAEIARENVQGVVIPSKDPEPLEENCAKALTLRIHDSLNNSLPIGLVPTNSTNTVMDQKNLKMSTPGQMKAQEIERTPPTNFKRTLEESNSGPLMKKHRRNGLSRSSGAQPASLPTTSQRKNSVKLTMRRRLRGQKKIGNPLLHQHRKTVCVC

`CCC[C@@H]1C[C@@H](C(=O)N[C@@H]([C@H]2O[C@H](SC)[C@H](O)[C@@H](O)[C@H]2O)[C@H](C)Cl)N(C)C1`: in assay [1], the Potency entry was “inactive”.
For the compound `CC(=O)NCCCS(=O)(=O)O`, the Potency entry in assay [1] is “inactive”.
`CCN(CC)CCOCCOC(=O)C(CC)(CC)c1ccccc1`: the Potency result in assay [2] and in assay [3] was “inactive” in each case.
Take `CC(=O)Oc1cccc2c1C(=O)c1c(OC(C)=O)cc(C(=O)O)cc1C2=O`: the call in [4], in assay [5] and in [6] was inactive.
As to `CC[C@H]1OC(=O)[C@H](C)[C@@H](O[C@H]2C[C@@](C)(OC)[C@@H](O)[C@H](C)O2)[C@H](C)[C@@H](O[C@@H]2O[C@H](C)C[C@H](N(C)C)[C@H]2O)[C@](C)(O)C[C@@H](C)CN(C)[C@H](C)[C@@H](O)[C@]1(C)O`, the Potency entry in assay [1] was “inactive”.
Regarding `N[C@@H](Cc1cc(I)c(Oc2ccc(O)c(I)c2)c(I)c1)C(=O)O`, the Potency in [2] was 14.1 µM (active). In addition, in assay [7], the Potency entry was “inactive”. Moreover, the activity change, negative = inhibition in assay [8] is 35% [at 3.57 µM].
As for `CC(C)Cc1ccc([C@@H](C)C(=O)NS(C)(=O)=O)cc1`, the Potency entry in [1] was “inactive”.
As to `C/C(=C\C(=O)OCCCCCCCCC(=O)O)C[C@@H]1OC[C@H](C[C@@H]2O[C@H]2[C@@H](C)[C@H](C)O)[C@@H](O)[C@H]1O`, the Potency entry in [2] and in [3] was “inactive” each time.
Turning to `Cc1cc(-c2ccc(N=Nc3ccc4c(S(=O)(=O)O)cc(S(=O)(=O)O)c(N)c4c3O)c(C)c2)ccc1N=Nc1ccc2c(S(=O)(=O)O)cc(S(=O)(=O)O)c(N)c2c1O`, the compound was called inactive in assay [9]. Besides, the Potency in assay [10] is 5.62 µM (active); in assay [11], 8.91 µM (active). The Potency result in assay [8] was “inactive”.
As to `CC(C)(C)c1ccc(CN2CCN(C(c3ccccc3)c3ccc(Cl)cc3)CC2)cc1` (stereo unspecified), the Potency result in assay [2] and in assay [3] was “inactive” throughout.
`C=CC[N+]1([C@H]2C[C@H]3[C@@H]4CC[C@H]5C[C@H](O)[C@@H](N6CCOCC6)C[C@]5(C)[C@H]4CC[C@]3(C)[C@H]2OC(C)=O)CCCC1`: the Potency entry in [1] is “inactive”.
With `COc1cc(C)c(/C=C/C(C)=C/C=C/C(C)=C/C(=O)O)c(C)c1C`, the Potency result in assay [1] is “inactive”.
Regarding `O=C1c2ccccc2C(=O)c2c1ccc(O)c2O`, the compound was called inactive in assay [4], in [5] and in [6].
On to `C[C@H]1O[C@@H](O[C@H]2[C@@H](O)C[C@H](O[C@H]3[C@@H](O)C[C@H](O[C@H]4CC[C@@]5(C)[C@H](CC[C@@H]6[C@@H]5C[C@@H](O)[C@]5(C)[C@@H](C7=CC(=O)OC7)CC[C@]65O)C4)O[C@@H]3C)O[C@@H]2C)C[C@H](O)[C@@H]1O`, for which the Potency result in assay [2] and in assay [3] was “inactive” throughout. For the same compound, the outcome in assay [12] was inactive. Also, the Potency is 0.38 µM (active) in assay [8] and 0.037 µM (active) in assay [1].
Take `C[C@]12CC[C@@H]3c4ccc(OC(=O)c5ccccc5)cc4CC[C@H]3[C@@H]1CC[C@@H]2O`: the Potency entry in assay [3] is “inactive”.
